Here are results for 15 molecules from the supplement of paper PMC6522484.

Assay [1] deals with DLD1. The assay is described as follows: cell viability (CellTiter-Glo) relative to plate median (fraction of plate median); higher = more viable cells. The note with it: 5 µM; treatment time 24 h; reporter: 7TFP. The essentials: (§1)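 On parallel plates, a Tecan F500 reader recorded either firefly luciferase or CellTiterGlo luminescence. The plates held colorectal cancer cells stably transduced with lentiviral TCF/Wnt firefly luciferase reporters (7TFP or TCF4/Wnt), seeded in 384-well format and treated 24 h later with library compounds at a final 5 µM for 24 h. Per-well signals were normalised to the plate median (webcellHTS2, additive, no log transformation), and two independent replicates were averaged.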
For orientation: ATP-based viability assays read luminescence as a measure of living cells.

Assay [2] deals with HCT116. The assay is described as above. Particulars: 5 µM; treatment time 24 h; reporter: TCF4/Wnt. The essentials:
as §1

Assay [3] deals with SW480. Described as above. Particulars: 5 µM; treatment time 24 h; reporter: 7TFP. The essentials: as §1
The subject of assay [4] is DLD1. Kind of assay: TCF/Wnt firefly luciferase reporter signal relative to plate median (fraction of plate median); higher = higher Wnt reporter signal. Particulars: 5 µM; treatment time 24 h; reporter: 7TFP. The essentials: as §1
(In a reporter assay the amount or activity of a reporter protein is the signal.)

In assay [5] the test system is SW480. The assay is described as above. The note with it: 5 µM; treatment time 24 h; reporter: 7TFP. The essentials: as §1

± gives the standard deviation of the averaged measurements.

On to `O=C1C(O)=C(O)C(=O)C(O)=C1O`, for which the cell viability in assay [1] was 0.96 ± 0.03; in assay [2], 0.997 ± 0.1; in assay [3], 0.944 ± 0.015. In addition, the “TCF/Wnt firefly luciferase reporter signal” value in assay [4] was 0.829 ± 0.011; in assay [5], 0.822 ± 0.056.

Consider `CN(C)CCN(Cc1ccccc1)c1ccccn1`, for which the cell viability in assay [1] is 0.9435 ± 0.0078; in assay [2], 0.925 ± 0.13; in assay [3], 1 ± 0.022. The “TCF/Wnt firefly luciferase reporter signal” value in assay [4] was 1 ± 0.25; in assay [5], 1.03 ± 0.05.

With `Cc1cccc(N(C)C(=S)Oc2ccc3ccccc3c2)c1`, the cell viability in assay [1] was 1.07 ± 0.028; in assay [2] it was 1.09 ± 0.099; in assay [3], 0.987 ± 0.018. Further, the figures for the “TCF/Wnt firefly luciferase reporter signal” value in assay [4] and in assay [5] were 0.897 ± 0.07 and 0.95 ± 0.04, respectively.

`COc1ccc(-c2coc3cc(O)ccc3c2=O)c(O)c1O`: the cell viability in assay [1] is 1.02 ± 0.035; in assay [2], 0.993 ± 0.038; in assay [3], 1.03 ± 0.014. For the same molecule, the “TCF/Wnt firefly luciferase reporter signal” value in assay [4] was determined as 1 ± 0.079; in assay [5], 1.09 ± 0.028.

Regarding `CC[n+]1c(-c2ccccc2)c2cc(N)ccc2c2ccc(N)cc21`, the figures for the cell viability in assay [1], in assay [2] and in assay [3] were 1.1 ± 0.014, 1.1 ± 0.057 and 1.22, respectively. The results for the “TCF/Wnt firefly luciferase reporter signal” value in assay [4] and in assay [5] were 0.96 ± 0.085 and 1.08 ± 0.12, respectively.

Consider `Cc1c2oc3c(C)ccc(C(=O)N[C@@H]4C(=O)N[C@H](C(C)C)C(=O)N5CCC[C@H]5C(=O)N(C)CC(=O)N(C)[C@@H](C(C)C)C(=O)O[C@@H]4C)c3nc-2c(C(=O)N[C@@H]2C(=O)N[C@H](C(C)C)C(=O)N3CCC[C@H]3C(=O)N(C)CC(=O)N(C)[C@@H](C(C)C)C(=O)O[C@@H]2C)c(N)c1=O`, for which the cell viability is 1.06 ± 0.071 in assay [1], 0.601 ± 0.18 in assay [2] and 1.31 ± 0.035 in assay [3]. The “TCF/Wnt firefly luciferase reporter signal” value turned out to be 0.612 ± 0.11 in assay [4] and 0.802 ± 0.039 in assay [5].

As to `CN(C)c1ccc(C(=C2C=CC(=[N+](C)C)C=C2)c2ccc(N(C)C)cc2)cc1`, the cell viability in assay [1] came to 0.703 ± 0.016; in assay [2], 0.381 ± 0.17; in assay [3], 0.679 ± 0.013. The “TCF/Wnt firefly luciferase reporter signal” value in assay [4] amounted to 0.529 ± 0.091; in assay [5], 0.465 ± 0.012.

On to `Cn1cnc2c1c(=O)[nH]c(=O)n2C`, for which the cell viability in assay [1] turned out to be 1.04 ± 0.028; in assay [2], 1.16 ± 0.092; in assay [3] it was 1.03 ± 0.035. Moreover, the “TCF/Wnt firefly luciferase reporter signal” value in assay [4] came to 1.17; in assay [5], 1.09 ± 0.028.

As to `CCC(=O)NCC[C@@H]1CCc2ccc3c(c21)CCO3`, the cell viability in assay [1] is 1.04 ± 0.021; in assay [2], 1.15 ± 0.092; in assay [3], 1.06 ± 0.028. In addition, the “TCF/Wnt firefly luciferase reporter signal” value in assay [4] amounted to 0.827 ± 0.037; in assay [5], 0.91 ± 0.023.

On to `O=C(O)c1cc(=O)c(O)c2c(O)c(O)c(O)cc2c1`, for which the cell viability in assay [1] is 0.948 ± 0.066; in assay [2] it was 0.82 ± 0.04; in assay [3], 1 ± 0.05. In addition, the “TCF/Wnt firefly luciferase reporter signal” value worked out at 0.806 ± 0.25 in assay [4] and 0.993 ± 0.12 in assay [5].

With `C[n+]1cccc(C(=O)[O-])c1`, the cell viability was 1.03 ± 0.021 in assay [1], 0.938 ± 0.0085 in assay [2] and 1.01 ± 0.018 in assay [3]. Moreover, the “TCF/Wnt firefly luciferase reporter signal” value came out at 1.15 ± 0.071 in assay [4] and 1.11 ± 0.092 in assay [5].

Turning to `OC(c1cc(C(F)(F)F)nc2c(C(F)(F)F)cccc12)C1CCCCN1` (stereo not given), the cell viability in assay [1] turned out to be 0.953 ± 0.033; in assay [2], 1.005 ± 0.0071; in assay [3], 1.02 ± 0.051. For the same molecule, the “TCF/Wnt firefly luciferase reporter signal” value stood at 1.18 ± 0.028 in assay [4] and 1.11 ± 0.057 in assay [5].

In the case of `CC(C)=CCC1=C(O)C(=O)c2ccccc2C1=O`, the cell viability stood at 1.055 ± 0.0071 in assay [1], 1.07 ± 0.064 in assay [2] and 1.02 ± 0.028 in assay [3]. Also, the results for the “TCF/Wnt firefly luciferase reporter signal” value in assay [4] and in assay [5] were 1.15 ± 0.092 and 1.04 ± 0.064, respectively.

Turning to `C=C1CC[C@@H]2[C@](C)(CO)[C@H](O)CC[C@@]2(C)[C@@H]1C/C=C1/C(=O)OC[C@H]1O`, the cell viability in assay [1] is 1.03 ± 0.021; in assay [2], 0.963 ± 0.052; in assay [3], 1.02 ± 0.014. Also, the “TCF/Wnt firefly luciferase reporter signal” value in assay [4] came out at 1.06 ± 0.042; in assay [5], 0.987 ± 0.033.

Consider `CNC1(C)C2CCC(C2)C1(C)C` (stereo not given), for which the cell viability was found to be 0.844 ± 0.018 in assay [1], 0.972 ± 0.11 in assay [2] and 0.924 ± 0.038 in assay [3]. Further, the “TCF/Wnt firefly luciferase reporter signal” value in assay [4] turned out to be 1.05 ± 0.021; in assay [5] it was 0.904 ± 0.054.
